Assay results as given in PMC5540273 (PLoS ONE, 2017).

Key:
Details in all cases: concentration: 1 μM, replicates: in singlicate; n = 1
ERBB2 = system: ERBB2
ERBB3 = system: ERBB3
ERBB4 = system: ERBB4
ERK1 = system: T1, ERK1
T1 construct: gene MAPK3

ERK2 = system: T2, ERK2
T2 construct: gene MAPK1

ERK3 = system: T3, ERK3
T3 construct: gene MAPK6

ERK4 = system: T4, ERK4
T4 construct: gene MAPK4

ERK5 = system: T5, ERK5
T5 construct: gene MAPK7

ERK8 = system: T6, ERK8
T6 construct: gene MAPK15

ERN1 = system: ERN1
FAK = system: T7, FAK
T7 construct: gene PTK2

FER = system: FER
FES = system: FES
FGFR1 = system: FGFR1
FGFR2 = system: FGFR2
FGFR3 = system: FGFR3
FGFR4 = system: FGFR4
FGR = system: FGR
FLT1 = system: FLT1
FLT3-autoinhibited = system: FLT3-autoinhibited
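Further: KINOMEscan kinase panel screen.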

Compound	%Inh (ERBB2) [%]	%Inh (ERBB3) [%]	%Inh (ERBB4) [%]	%Inh (ERK1) [%]	%Inh (ERK2) [%]	%Inh (ERK3) [%]	%Inh (ERK4) [%]	%Inh (ERK5) [%]	%Inh (ERK8) [%]	%Inh (ERN1) [%]	%Inh (FAK) [%]	%Inh (FER) [%]	%Inh (FES) [%]	%Inh (FGFR1) [%]	%Inh (FGFR2) [%]	%Inh (FGFR3) [%]	%Inh (FGFR4) [%]	%Inh (FGR) [%]	%Inh (FLT1) [%]	%Inh (FLT3-autoinhibited) [%]
Cl.O=C(Nc1cccc(-c2nn3ncccc3c2-c2ccnc(Nc3cccnc3)n2)c1)c1c(F)cccc1F [GSK312879]	95.9	0	93.2	8	0	0	16	0	28	4	0	10	11	8	0	23	8	40	45	4
Cc1cc(-c2ccc3c(c2)CC[C@@H](N[C@@H](C)c2ccccc2)C3)cnc1N.Cl [GW412617]	0	0	0	0	12	5	0	0	29	0	0	27	0	9	16	56	19	26	34	8
COC(=O)c1c(-c2ccccc2)c2cc(OC)ccc2c(=O)n1Cc1ccccc1	9	11	0	0	17	0	14	13	0	17	0	0	22	7	3	3	0	29	0	21
Cc1cccc(-c2cc(Nc3ccncc3)c3ccccc3n2)n1 [GSK223675]	0	0	26	0	0	0	25	0	0	13	0	0	0	0	0	12	0	7	13	7
COc1cc(Nc2nccc(N3CCC(NC(=O)Nc4cc(C)ccc4C)C3)n2)cc(OC)c1OC (stereo not drawn) [GSK1379762]	11	0	0	9	0	5	4	0	41	15	0	0	0	5	11	30	0	14	22	0
CN(C)CCN(C)C(=O)c1cc(-c2ccncc2)c(-c2ccc(Cl)c(O)c2)o1.Cl.Cl [SB-710397]	53	26	33	2	0	0	0	0	0	0	0	0	0	0	0	5	0	16	43	0
Cn1ccc2ncnc(Oc3cccc(C(=O)Nc4ccccc4)c3)c21	18	18	0	0	21	0	4	5	6	29	5	8	4	0	0	0	6	5	54	15
C[C@@H]1CCCCN1c1cc(-c2ccc3c(N)n[nH]c3c2)nc(N)n1 [GSK2258759]	18	0	12	8	0	5	0	0	0	0	0	0	0	0	0	7	3	17	14	0
COc1cccc(NC(=O)NC2CCN(c3ccnc(Nc4ccc(F)cc4)n3)C2)c1 (stereo not drawn) [GSK1379721]	28	0	7	0	0	0	21	0	0	19	0	0	0	0	0	6	1	0	11	0
COc1cc2ncnc(Nc3ccc4nc(-c5ccccc5)[nH]c4c3)c2cc1OC.Cl [GW282450]	23	0	33	0	0	0	0	0	0	4	0	42	6	10	0	0	14	14	38	0
Cc1cccc(-c2nc(-c3ccc(S(C)(=O)=O)cc3)sc2-c2ccnc(NCCc3ccccc3)c2)c1	0	3	0	0	0	19	7	5	14	0	0	0	0	5	1	0	0	0	18	0
Nc1ncnc2[nH]c(-c3ccccc3)nc12 [AH5015]	14	0	0	4	0	0	0	0	31	12	8	0	8	2	0	25	2	31	2	0
Cc1ccc(-c2cc(-c3c[nH]nc3-c3ccccn3)ccn2)cc1 [GW684088]	43	36	0	37	0	3	18	0	0	0	0	13	21	0	0	30	9	22	5	22
COc1cc2ncn(-c3cc(OCC4CCCO4)c(C(N)=O)s3)c2cc1OC (stereo not drawn) [GSK204607]	0	20	0	2	0	20	0	0	0	0	0	9	11	0	0	24	0	29	20	0
O=C(Nc1n[nH]c2nc(-c3nccs3)c(Br)cc12)C1CCCC1 [SB-742609]	0	0	0	10	2	0	100	0	60	12	0	0	0	0	0	0	12	20	29	10
Cc1ccccc1-n1cnc2c(N)ncnc21 [SKF-97510]	0	0	0	0	0	2	0	0	0	0	0	4	0	0	0	0	0	0	0	0
O=C(Nc1ccc2c(c1)OCO2)NC1CCN(c2ccnc(Nc3ccc(F)cc3)n2)C1 (stereo not drawn) [GSK1379724]	45	0	44	0	0	17	0	0	7	0	0	7	15	0	0	7	7	11	19	0
Cc1cccc(-c2nc(C)cc(Nc3ccncc3)n2)n1 [GSK257997]	28	0	30	0	0	19	100	0	0	4	0	42	0	7	14	16	0	8	32	0
O=C(Nc1n[nH]c2nc(-c3nccs3)c(Br)cc12)C1CC1 [SB-742251]	2	19	0	0	11	14	16	0	84	0	0	0	12	0	0	0	10	29	36	0
Cn1ccc2ncnc(Oc3ccc(NC(=O)Nc4ccccc4)cc3)c21	14	10	0	0	0	0	12	9	0	2	8	16	5	14	0	0	11	0	89	48
Fc1cccc(COc2nnc(-c3ccc4c(c3)CCO4)o2)c1	3	13	0	0	13	0	0	8	0	15	0	0	14	5	0	0	0	19	0	3
